# “And” between values parts separate entries of the source, which are not always exact repeats. Equal values may be shown once. Where a name gives a salt, the structure may show the parent alone. About 620 (11%) of roughly 5,800 compounds showed activity. The sample as a whole holds a higher share of actives than the screen did. Values without a mark were called inactive.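 The calls were made as follows: active = score above a cut-off or among the top three wells of a plate; in these data no inactive exceeds 0.85.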
# Tested on: primary human hepatic stellate cells (donor 1)
# Assay: scaled lipid accumulation score (0 = DMSO-like, 1 = nortriptyline-like); higher = stronger HSC inactivation (lipid re-accumulation), active = hit call of the paper
# Details: 48 h
# [1] = library stock concentration: 1 mM
# [2] = library stock concentration: 10 mM
# [3] = library stock concentration: 3.33 mM
# [4] = library stock concentration: 2 mM
# [5] = library stock concentration: 400 uM
# [6] = library stock concentration: 80 uM
structure (smiles),measurement,setting,value
CCCCC[C@H](O)/C=C/[C@H]1[C@H](O)CC(=O)[C@@H]1C/C=C\CCCC(=O)NC(CO)CO [Prostaglandin E2 serinol amide],scaled lipid accumulation score,[1],≤ 0
CCN[C@@H]1C[C@H](N)[C@@H](O[C@H]2OC(CN)=CC[C@H]2N)[C@H](O)[C@H]1O[C@H]1OC[C@](C)(O)[C@H](NC)[C@H]1O [Netilmicin sulfate],scaled lipid accumulation score,library stock concentration: 3 mM,≤ 0
CC1=C(/C=C/C(C)=C\C=C\C(C)=C\C(=O)O)C(C)(C)CCC1 [9-cis Retinoic acid],scaled lipid accumulation score,[1],≤ -0.021
NC1C=CC=C(C(=O)O)C1 (configuration not stated) [Gabaculine hydrochloride],scaled lipid accumulation score,[2],≤ 0
CCCCC[C@H](O)/C=C/C1=C(CCCCCCC(=O)O)C(=O)CC1 [Prostaglandin B1],scaled lipid accumulation score,[1],≤ 0 and ≤ -0.021
O=C(NC[C@H]1CN(c2ccc(N3CCOCC3=O)cc2)C(=O)O1)c1ccc(Cl)s1 [Rivaroxaban],scaled lipid accumulation score,[3],≤ 0
same,scaled lipid accumulation score,[2],≤ 0
Cc1ccccc1N=Nc1ccc(NC(=O)c2ccnn2C)c(C)c1,scaled lipid accumulation score,[2],≤ -0.006
"Cc1[nH]c(/C=C2\C(=O)Nc3ccccc32)c(C)c1CCC(=O)O [SU-6668 (TSU-68, Orantinib) (2 mM)]",scaled lipid accumulation score,[4],0.047
"Cc1[nH]c(/C=C2\C(=O)Nc3ccccc32)c(C)c1CCC(=O)O [TSU-68 (SU6668, Orantinib)]",scaled lipid accumulation score,[3],≤ 0
same,scaled lipid accumulation score,[2],≤ 0
CCN(CC)CCNC(=O)c1c(C)[nH]c(/C=C2\C(=O)Nc3ccc(F)cc32)c1C,scaled lipid accumulation score,[5],0.189
same,scaled lipid accumulation score,[2],0.43
CCN(CC)CCNC(=O)c1c(C)[nH]c(/C=C2\C(=O)Nc3ccc(F)cc32)c1C [Sunitinib Malate],scaled lipid accumulation score,[3],0.775
same,scaled lipid accumulation score,[2],0.432
CCN(CC)CCNC(=O)c1c(C)[nH]c(/C=C2\C(=O)Nc3ccc(F)cc32)c1C [Sunitinib malate],scaled lipid accumulation score,[6],≤ -0.009
same,scaled lipid accumulation score,[5],≤ -0.009
same,scaled lipid accumulation score,[2],≤ -0.07 and 0.421
Cc1[nH]c(/C=C2\C(=O)Nc3ccccc32)c(C)c1CCC(=O)O,scaled lipid accumulation score,[2],0.019
CCN(CC)CCNC(=O)c1c(C)[nH]c(/C=C2\C(=O)Nc3ccc(F)cc32)c1C.O=C(O)C[C@H](O)C(=O)O,scaled lipid accumulation score,[4],1.66 (active)
"Cc1[nH]c(/C=C2\C(=O)Nc3ccccc32)c(C)c1CCC(=O)O [SU-6668 (TSU-68, Orantinib) (0.4 mM)]",scaled lipid accumulation score,[5],0.175
CCN(CC)CCNC(=O)c1c(C)[nH]c(/C=C2\C(=O)Nc3ccc(Cl)cc32)c1C,scaled lipid accumulation score,[3],0.556
"Cc1[nH]c(/C=C2\C(=O)Nc3ccccc32)c(C)c1CCC(=O)O [SU-6668 (TSU-68, Orantinib) (10 mM)]",scaled lipid accumulation score,[2],0.012
CCOC(=O)c1c(C)[nH]c(/C=C2\C(=O)Nc3ccccc32)c1C [VEGF Receptor 2 Kinase Inhibitor I],scaled lipid accumulation score,[3],≤ 0
CCN(CC)CCNC(=O)c1c(C)[nH]c(/C=C2\C(=O)Nc3ccc(F)cc32)c1C.O=C(O)C[C@H](O)C(=O)O [Sunitinib malate],scaled lipid accumulation score,[4],0.997 (active)
CCC=CCC=CCC=CCC=CCCCCCCC(=O)O [.omega.-3 Arachidonic Acid],scaled lipid accumulation score,[1],≤ 0
CCN(CC)CCN(Cc1ccc(-c2ccc(C(F)(F)F)cc2)cc1)C(=O)Cn1c(SCc2ccc(F)cc2)nc(=O)c2c1CCC2,scaled lipid accumulation score,[3],0.746
same,scaled lipid accumulation score,[2],0.058
COc1ccc(-c2coc3cc(O)ccc3c2=O)cc1 [Formononetin],scaled lipid accumulation score,[3],≤ 0
same,scaled lipid accumulation score,[2],≤ 0 and ≤ -0.027
Nc1ccc2cn[nH]c2c1,scaled lipid accumulation score,[2],≤ 0
CC(C)(CO)[C@@H](O)C(=O)NCCC(=O)NCCSSCCNC(=O)CCNC(=O)[C@H](O)C(C)(C)CO,scaled lipid accumulation score,[2],≤ 0
COC(=O)C1=C(C)NC(C)=C(C(=O)OCCCN2CCC(c3ccccc3)(c3ccccc3)CC2)[C@H]1c1cccc([N+](=O)[O-])c1 [Niguldipine],scaled lipid accumulation score,library stock concentration: 7.7 mM,≤ -0.021
COC(=O)C1=C(C)NC(C)=C(C(=O)OCCCN2CCC(c3ccccc3)(c3ccccc3)CC2)[C@H]1c1cccc([N+](=O)[O-])c1 [(S)-(+)-Niguldipine hydrochloride],scaled lipid accumulation score,[2],≤ -0.006
Cl.N#Cc1ccc2[nH]cc(CCCCN3CCN(c4ccc5oc(C(N)=O)cc5c4)CC3)c2c1 [Vilazodone HCl],scaled lipid accumulation score,[2],1.1 (active)
N#Cc1ccc2[nH]cc(CCCCN3CCN(c4ccc5oc(C(N)=O)cc5c4)CC3)c2c1 [Vilazodone HCl],scaled lipid accumulation score,[3],0.512
Cc1c(C(=O)N(C)C2CCCCC2)sc2nc3ccc(N)cc3n12,scaled lipid accumulation score,[2],0.01
O=C(Nc1ccc2[nH]nc(-c3ccncc3)c2c1)[C@@H]1CCN(CC(=O)N2CCN(c3ccc(-c4ncccn4)cc3)CC2)C1 [listing 1 of 2 here],scaled lipid accumulation score,[2],0.909 (active)
O=C(Nc1ccc2[nH]nc(-c3ccncc3)c2c1)[C@@H]1CCN(CC(=O)N2CCN(c3ccc(-c4ncccn4)cc3)CC2)C1 [listing 2 of 2 here],scaled lipid accumulation score,[6],≤ -0.001
same,scaled lipid accumulation score,[5],≤ -0.001
same,scaled lipid accumulation score,[4],≤ -0.001
O=C(Nc1ccc2[nH]ncc2c1)C1CCC1 [Rhodblock 6],scaled lipid accumulation score,[2],0.092
O=C(OC[C@H]1O[C@@H](OC(=O)c2cc(O)c(O)c(OC(=O)c3cc(O)c(O)c(O)c3)c2)[C@H](OC(=O)c2cc(O)c(O)c(OC(=O)c3cc(O)c(O)c(O)c3)c2)[C@@H](OC(=O)c2cc(O)c(O)c(OC(=O)c3cc(O)c(O)c(O)c3)c2)[C@@H]1OC(=O)c1cc(O)c(O)c(OC(=O)c2cc(O)c(O)c(O)c2)c1)c1cc(O)c(O)c(OC(=O)c2cc(O)c(O)c(O)c2)c1 [Tannic acid],scaled lipid accumulation score,[2],≤ -0.027
CCc1cc(Cl)c(OC)c(C(=O)NC[C@@H]2CCCN2CC)c1O.Cl [Eticlopride hydrochloride],scaled lipid accumulation score,[2],0.978 (active)
CCN1CCC[C@H]1CNC(=O)c1c(O)c(Cl)cc(Cl)c1OC [S(+)-Raclopride L-tartrate],scaled lipid accumulation score,[2],≤ 0
CCN1CCC[C@H]1CNC(=O)c1c(O)c(Cl)cc(Cl)c1OC [Raclopride],scaled lipid accumulation score,[2],≤ 0 and ≤ -0.006
CCc1cc(Cl)c(OC)c(C(=O)NC[C@@H]2CCCN2CC)c1O,scaled lipid accumulation score,[2],0.351
CCCCC[C@H](O)/C=C/[C@@H]1[C@@H](C/C=C\CCCC(=O)O)[C@@H](O)C[C@@H]1O [11.beta.-Prostaglandin F2.alpha.],scaled lipid accumulation score,[1],≤ 0
"CCCCC[C@H](O)/C=C/[C@@H]1[C@@H](C/C=C\CCCC(=O)O)[C@@H](O)C[C@@H]1O [9a,11b-Prostaglandin F2]",scaled lipid accumulation score,[1],≤ -0.021
CCCCCCCCCCCCCCCCCCCCCCCCCCCCCCO [n-Triacontanol],scaled lipid accumulation score,[1],0.026
O=C(O)Cc1ccccc1Nc1c(Cl)cccc1Cl [Diclofenac (sodium salt)],scaled lipid accumulation score,[1],≤ 0
O=C(O)Cc1ccccc1Nc1c(Cl)cccc1Cl,scaled lipid accumulation score,[2],≤ 0
Cl.Cl.Clc1ccccc1CNC[C@H]1CC[C@H](CNCc2ccccc2Cl)CC1,scaled lipid accumulation score,[2],1.48 (active)
O=C(O)Cc1ccccc1Nc1c(Cl)cccc1Cl [Diclofenac sodium],scaled lipid accumulation score,,0.036
same,scaled lipid accumulation score,library stock concentration: 6.3 mM,0.003
same,scaled lipid accumulation score,[2],≤ -0.07 and ≤ 0
O=C(O)Cc1ccccc1Nc1c(Cl)cccc1Cl [Diclofenac Potassium],scaled lipid accumulation score,[3],≤ 0
same,scaled lipid accumulation score,[2],≤ 0
O=C(O)Cc1ccccc1Nc1c(Cl)cccc1Cl [Diclofenac Diethylamine],scaled lipid accumulation score,[3],≤ 0
same,scaled lipid accumulation score,[2],≤ 0
COc1ccccc1CNCCCCCCNCCCCCCCCNCCCCCCNCc1ccccc1OC [Methoctramine tetrahydrochloride],scaled lipid accumulation score,[2],0.621
O=C(O)Cc1ccccc1Nc1c(Cl)cccc1Cl [Diclofenac Sodium],scaled lipid accumulation score,[3],≤ 0
same,scaled lipid accumulation score,[2],0.007
Cc1ncc(CSSCc2cnc(C)c(O)c2CO)c(CO)c1O,scaled lipid accumulation score,[2],≤ 0
O=C1c2c(O)cc(CO)cc2C(OC2OC(CO)C(O)C(O)C2O)c2cccc(OC3OC(CO)C(O)C(O)C3O)c21 (configuration not stated) [CASANTHRANOL [cascaroside A shown]],scaled lipid accumulation score,[2],≤ 0
CCCCCCCCCCCSCC(=O)O [3-Thiatetradecanoic Acid],scaled lipid accumulation score,[1],0.006
Cn1cc(-c2[nH]c3cc(NC(=O)[C@H](N)C4CCCCC4)cc4c3c2C=NNC4=O)cn1,scaled lipid accumulation score,[3],≤ 0
same,scaled lipid accumulation score,[2],0.077
CN1c2cc3c(cc2N=C(c2ccc(C(=O)O)cc2)c2ccccc21)C(C)(C)CCC3(C)C,scaled lipid accumulation score,[2],0.08
CNCCC[C@]12CC[C@H](c3ccccc31)c1ccccc12 [Maprotiline HCl],scaled lipid accumulation score,library stock concentration: 7.2 mM,1.22 (active)
CNCCCC12CCC(c3ccccc31)c1ccccc12 [Maprotiline HCl],scaled lipid accumulation score,[3],0.678
CNCCCC12CCC(c3ccccc31)c1ccccc12 [Maprotilline HCl],scaled lipid accumulation score,[2],1.35 (active)
C=CCN1CCc2c(cc(O)c(O)c2Cl)C(c2ccccc2)C1 (configuration not stated),scaled lipid accumulation score,[2],0.02
NCCNC(=O)c1ccc(Cl)cn1 [Lazabemide hydrochloride],scaled lipid accumulation score,[2],≤ -0.001
CCCCNC(=O)[C@@H]1Cc2ccccc2N1C(=O)[C@@H](N)CC [Butabindide oxalate],scaled lipid accumulation score,[2],0.016
"CCCCCCCCCCCC=CC(C)(C)C=CCCCC(=O)O [7,7-Dimethyleicosadienoic acid]",scaled lipid accumulation score,[1],≤ -0.02
CN1CCN(C2=Nc3cc(F)ccc3Cc3ccccc32)CC1 [Fluperlapine],scaled lipid accumulation score,[2],0.448
CN1CCN(C2=Nc3cc(Cl)ccc3Nc3ccccc32)CC1,scaled lipid accumulation score,[2],0.854 (active)
CN1CCN(C2=Nc3cc(Cl)ccc3Nc3ccccc32)CC1 [Clozapine] [listing 1 of 2 here],scaled lipid accumulation score,,1 (active)
Clc1ccc2c(c1)N=C(N1CCNCC1)c1ccccc1N2 [N-Desmethylclozapine] [listing 1 of 2 here],scaled lipid accumulation score,[2],0.941 (active)
CN1CCN(C2=Nc3cc(Cl)ccc3Nc3ccccc32)CC1 [Clozapine] [listing 2 of 2 here],scaled lipid accumulation score,[2],0.977 (active)
Clc1ccc2c(c1)N=C(N1CCNCC1)c1ccccc1N2 [N-Desmethylclozapine] [listing 2 of 2 here],scaled lipid accumulation score,[2],0.668

# From the supplement of paper PMC9135407
